{"source": "PubChem BioAssay (EPA / NIEHS)", "note": "Records with an inconclusive call do not appear. Activity calls are given as the source filed them. Rule for the calls: active = hit-call score of the fitted dose curve at least 0.9, where 1 is the maximum; inconclusive = response in the unintended direction; inactive = score below 0.9."}
{"target": "Retinoic acid receptor alpha (Homo sapiens) (UniProt P10276)", "sequence (P10276 whole entry, looked up)": "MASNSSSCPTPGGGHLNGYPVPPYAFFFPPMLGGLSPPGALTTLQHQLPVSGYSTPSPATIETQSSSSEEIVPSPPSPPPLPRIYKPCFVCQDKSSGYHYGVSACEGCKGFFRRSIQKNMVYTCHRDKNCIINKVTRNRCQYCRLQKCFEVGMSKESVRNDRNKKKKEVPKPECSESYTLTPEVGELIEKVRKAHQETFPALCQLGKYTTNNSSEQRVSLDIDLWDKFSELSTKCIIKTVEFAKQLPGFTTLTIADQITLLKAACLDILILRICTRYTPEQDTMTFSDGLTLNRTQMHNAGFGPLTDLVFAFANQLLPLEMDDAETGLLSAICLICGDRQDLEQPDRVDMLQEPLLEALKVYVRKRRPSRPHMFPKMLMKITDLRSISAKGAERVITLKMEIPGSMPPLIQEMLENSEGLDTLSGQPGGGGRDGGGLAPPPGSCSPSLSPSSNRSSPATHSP", "test": "ATG_RARa_TRANS: Attagene TRANS-FACTORIAL HepG2 Assay for human Retinoic Acid Receptor alpha (RARa) (AID 2283005);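 for AC50: potency for increased reporter signal meaning RARa activation over DMSO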", "experimental": "ATG_TRANS is a cell-based, multiplexed-readout assay that uses HepG2, a human liver cell line, with measurements taken at 24 hours after chemical dosing in a 24-well plate.ATG_RARa_TRANS is one of 30 assay component(s) measured or calculated from the ATG_TRANS assay. It is designed to make measurements of mRNA induction, a form of inducible reporter, as detected with fluorescence intensity signals by Reverse transcription polymerase chain reaction (RT-PCR) and Capillary electrophoresis technology.Data from the assay component ATG_RARa_TRANS was analyzed into 1 assay endpoint. This assay endpoint, ATG_RARa_TRANS, was analyzed in the positive analysis fitting direction relative to DMSO as the negative control and baseline of activity. Using a type of inducible reporter, measures of mRNA for gain-of-signal activity can be used to understand the reporter gene at the transcription factor-level as they relate to the gene RARA. Furthermore, this assay endpoint can be referred to as a primary readout, because this assay has produced multiple assay endpoints where this one serves a reporter gene function. To generalize the intended target to other relatable targets, this assay endpoint is annotated to the nuclear receptor intended target family, where the subfamily is non-steroidal.\nHuman liver HepG2 cells are transiently transfected with multiple reporter transcription units (MRTUs) in 6-well plates using FuGene 6 reagent (Roche; 3 ml FuGene/1 mg DNA). The MRTU constructs are regulated by a cis-regulating element (promoter). […] A major difference between the CIS and TRANS system is that in CIS activities of endogenous TFs are measured, whereas the TRANS assay evaluates changes in activities of exogenous, chimeric NR-Gal4 proteins. […] At the end of 24 hour incubation, total RNA was isolated using TriZol reagent (Invitrogen). The isolated RNA is then reverse-transcribed using oligo(dT) primer and Mo-MLV reverse transcriptase (Invitrogen) with DNAse I (Ambion) treatment for 30 min. The one-tenth of the produced cDNA was amplified by PCR using Taq DNA polymerase (Invitrogen) and two reporter sequence-specific primers. The PCR products were fluorescently labeled by primer extension with 6-arboxyfluorescein (6-FAM) 5'-labeled reporter sequence-specific primer (2 min at 95 C, 20 s at 68 C and 10 min at 72 C) and these products were digested with 5U of HpaI (New England Biolabs) for 2h at 37 C. The fragments were purified using Qiaquick PCR columns (Qiagen), analyzed on an ABI 3130xL genetic analyzer (Applied Biosystems) with peak positions identified by using a set of X-rhodamine (ROX)-labeled MapMarker1000 molecular weight standards (BioVentures). The raw capillary electrophoresis data was processed using Attagraph software (Attagene)."}
{"smiles": "CCNP(=S)(OC)O/C(C)=C/C(=O)OC(C)C", "note": "(stereo not given)", "AC50": "22.1 µM (active)"}
{"smiles": "OC(c1ccc(Cl)cc1)(c1ccc(Cl)cc1)C(Cl)(Cl)Cl", "outcome": "inactive"}
{"smiles": "CC1(C)C(C(=O)OC(C#N)c2cccc(Oc3ccccc3)c2)C1(C)C", "note": "(stereo not given)", "AC50": "13.7 µM (active)"}
{"smiles": "Cc1cc(C)nc(Nc2ccccc2)n1", "outcome": "inactive"}
{"smiles": "CS(=O)(=O)c1cc(C(F)(F)F)ccc1C(=O)c1cnoc1C1CC1", "outcome": "inactive"}
{"smiles": "CC1(C)CON(Cc2ccccc2Cl)C1=O", "outcome": "inactive"}
{"smiles": "CCCC(=NOCC)C1=C(O)CC(CC(C)SCC)CC1=O", "note": "(stereo not given)", "outcome": "inactive"}
{"smiles": "CCOc1cc(C(C)(C)C)ccc1C1COC(c2c(F)cccc2F)=N1", "note": "(stereo not given)", "AC50": "3.63 µM (active)"}
{"smiles": "CCSC(=O)N1CCCCCC1", "outcome": "inactive"}
{"smiles": "CCNC(=O)NC(=O)C(C#N)=NOC", "outcome": "inactive"}
{"smiles": "Cc1cnc(C2=NC(C)(C(C)C)C(=O)N2)c(C(=O)O)c1", "note": "(stereo not given)", "outcome": "inactive"}
{"smiles": "CC(C)Oc1cccc(NC(=O)c2ccccc2C(F)(F)F)c1", "outcome": "inactive"}
{"smiles": "COCC(=O)N(c1c(C)cccc1C)C(C)C(=O)OC", "note": "(stereo not given)", "outcome": "inactive"}
{"smiles": "CCOc1nc(C(Cl)(Cl)Cl)ns1", "outcome": "inactive"}
{"smiles": "O=C1C2CC=CCC2C(=O)N1SC(Cl)(Cl)Cl", "note": "(stereo not given)", "outcome": "inactive"}
{"smiles": "CCOP(=S)(OCC)Oc1nc(Cl)n(C(C)C)n1", "outcome": "inactive"}
{"smiles": "CC1(C)CCC(=Cc2ccc(Cl)cc2)C1(O)Cn1cncn1", "note": "(stereo not given)", "outcome": "inactive"}
{"smiles": "Cc1c(COC(=O)[C@@H]2[C@H](/C=C(\\Cl)C(F)(F)F)C2(C)C)cccc1-c1ccccc1", "outcome": "inactive"}
{"smiles": "C=C(C)CN(CC)c1c([N+](=O)[O-])cc(C(F)(F)F)cc1[N+](=O)[O-]", "AC50": "30.2 µM (active)"}
{"smiles": "CNC(=O)N(C)c1nnc(C(C)(C)C)s1", "outcome": "inactive"}
{"smiles": "CN/C(=N\\[N+](=O)[O-])NCc1cnc(Cl)s1", "outcome": "inactive"}
{"smiles": "COc1cc(Cl)c(OC)cc1Cl", "outcome": "inactive"}
{"smiles": "CC(C)(C)C(=O)C(Oc1ccc(Cl)cc1)n1cncn1", "note": "(stereo not given)", "AC50": "50 µM (active)"}
{"smiles": "Clc1nc(Cl)nc(Nc2ccccc2Cl)n1", "outcome": "inactive"}
{"smiles": "Nc1c(Cl)c(F)nc(OCC(=O)O)c1Cl", "outcome": "inactive"}
{"smiles": "CC(C)=CC1C(C(=O)OCc2coc(Cc3ccccc3)c2)C1(C)C", "note": "(stereo not given)", "outcome": "inactive"}
{"smiles": "CCCCC(C#N)(Cn1cncn1)c1ccc(Cl)cc1", "note": "(stereo not given)", "AC50": "19.7 µM (active)"}
{"smiles": "COCc1cnc(C2=NC(C)(C(C)C)C(=O)N2)c(C(=O)O)c1", "note": "(stereo not given)", "outcome": "inactive"}
{"smiles": "CN=C=S", "outcome": "inactive"}
{"smiles": "O=c1n(Cl)c(=O)n(Cl)c(=O)n1Cl", "outcome": "inactive"}
{"smiles": "CNC(=O)Oc1cccc2ccccc12", "outcome": "inactive"}
{"smiles": "N#CN=C1SCCN1Cc1ccc(Cl)nc1", "outcome": "inactive"}
{"smiles": "CCN(CC)c1nc(C)cc(OP(=S)(OC)OC)n1", "outcome": "inactive"}
{"smiles": "O=P(O)(O)CCCl", "outcome": "inactive"}
{"smiles": "CC1(C)C(C=C(Cl)Cl)C1C(=O)OC(C#N)c1cccc(Oc2ccccc2)c1", "note": "(stereo not given)", "outcome": "inactive"}
